From ChEMBL document CHEMBL4513149, “CO-ADD screening of MMV (CH) - MMV compounds” (2021)
Screen size: about 21,000 compounds; fewer than 10 showed an effect of 50% or more. A selection follows. Potency and affinity values are given separately.

test system: Acinetobacter baumannii; conditions: Concentration 20 uM; ASSAY_TEST Inhibition of Bacterial Growth; detection method Absorption (OD600); MEDIA CAMHB; plate type 384well; NBS; CORNING #3640; time 18 hr

Row | Structure (SMILES) | Inhibition
1 | O=C(CN1CCOCC1)Nc1ccc2ncnc(Nc3ccc(OCc4cccc(F)c4)c(Cl)c3)c2c1 | 8.91%
2 | Cl.O=C(Nc1ccc(N2CCNCC2)nc1)c1oc(-c2ccccc2)nc1C(F)(F)F | 4.8%
